Test [1] can be described thus: qHTS Assay for Lipid Storage Modulators (AID 1519; calls by dose curve; on activity change, negative = inhibition: on the % scale 0 is the no-effect control and ±100 the full control effect). The following applies: Drosophila S3 cells, BODIPY lipid droplet/cell ratio, laser cytometry, cells loaded with oleic acid. In outline:
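Cells seeded at 5,000 per well were treated with compounds over a concentration series and loaded with oleic acid (400 uM, as added). Lipid droplet fluorescence (488 nm excitation, 500-530 nm channel) was read by laser-scanning cytometry and normalized to 20 uM Triacsin C.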

Test [2] concerns the target Alpha-galactosidase (Coffea arabica) (UniProt Q42656). Put plainly: Counterscreen for Glucocerebrosidase Inhibitors: qHTS Assay for Coffee Bean alpha-Galactosidase at pH 5.9 (AID 998).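 Further: plate controls were uninhibited enzyme for no effect and no-enzyme basal signal for full effect.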 The following applies: coffee bean alpha-galactosidase enzyme assay; series mostly up to 76.9 µM. In outline: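 Green coffee bean enzyme (2 nM final) was incubated with compounds (0.7 nM–77 uM) and 4-methylumbelliferyl alpha-D-galactopyranoside (80 uM) in citrate buffer pH 5.9, 20 min at room temperature. High-pH stop; fluorescence 365/440 nm; AC50 from Hill fits.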

Test [3] in a line: qHTS for differential inhibitors of proliferation of Plasmodium falciparum line 7G8 (AID 1815).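 Further: potency means the concentration at half of the fitted maximal effect; parasite growth measured after three days of incubation.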 The following applies: Plasmodium falciparum 7G8 proliferation inhibition; series mostly up to 28.7 µM.
Test [4] can be described thus: qHTS for differential inhibitors of proliferation of Plasmodium falciparum line GB4 (AID 1816).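 Further: potency means the concentration at half of the fitted maximal effect; parasite growth measured after 72 h incubation.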 The following applies: Potency: Plasmodium falciparum GB4 proliferation inhibition; series mostly up to 28.7 µM.
The nature of test [5]: qHTS for differential inhibitors of proliferation of Plasmodium falciparum line 3D7 (AID 1876). Further: potency means the concentration at half of the fitted maximal effect. The following applies: P. falciparum 3D7 proliferation inhibition; series mostly up to 28.7 µM.
Test [6] is described as follows: qHTS for differential inhibitors of proliferation of Plasmodium falciparum line D10 (AID 1877).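 Further: potency means the concentration at half of the fitted maximal effect; parasites grown with compound for 72 h before DNA staining.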 The following applies: series mostly up to 28.7 µM.
Test [7] in a line: qHTS for differential inhibitors of proliferation of Plasmodium falciparum line Dd2 (AID 1882). Further: potency means the concentration at half of the fitted maximal effect; nearly all actives have a fitted effect of over 65% in size. The following applies: Potency: Plasmodium falciparum Dd2 proliferation inhibition; series mostly up to 28.7 µM. In outline: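 Dd2-infected erythrocytes (0.3% parasitemia, 2.5% hematocrit final) incubated with compound 72 h at 37 C, 5% CO2; lysed with saponin/Triton buffer containing SYBR Green I, incubated overnight in the dark, then read by fluorescence (485/535 nm). Normalized to 0.29 uM artemisinin and DMSO.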

The nature of test [8]: qHTS for differential inhibitors of proliferation of Plasmodium falciparum line W2 (AID 1883).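 Further: potency means the concentration at half of the fitted maximal effect; parasites grown with compound for 72 h before lysis and staining.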 The following applies: Potency: Plasmodium falciparum W2 proliferation inhibition; series mostly up to 28.7 µM.
A short description of test [9]: qHTS for differential inhibitors of proliferation of Plasmodium falciparum line HB3 (AID 1886).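 Further: potency means the concentration at half of the fitted maximal effect; parasites grown with compound for 72 h before SYBR Green readout.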 The following applies: Potency: Plasmodium falciparum HB3 proliferation inhibition; series mostly up to 28.7 µM.
A short description of test [10]: Cell Viability - LYMP2-022 (AID 987). Further: nearly all actives have a fitted effect of over 55% in size. Further: potency means the concentration at half of the fitted maximal effect. The following applies: LYMP2-022 lymphoblastoid cell viability; series mostly up to 92.2 µM. In outline: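 qHTS: human lymphoblastoid cells 2500/well; 5 hr 37 C; cpd added; 24 hr 37 C; CellTiter-Glo, 30 min RT; luminescence. AC50 via Hill fit; tetraoctylammonium bromide positive ctrl.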
Test [11] is described as follows: Cell Viability - LYMP2-024 (AID 988). Further: nearly all actives have a fitted effect of over 60% in size. Further: potency means the concentration at half of the fitted maximal effect. Particulars: LYMP2-024 lymphoblastoid cell viability; series mostly up to 92.2 µM. The gist of the method: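 Steps: seed 2500 cells/well, 5 hr 37 C; add compound, 24 hr 37 C; add CellTiter-Glo, 30 min room temperature; read luminescence. AC50 derived by Hill modelling of concentration-dependent ATP loss.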
Test [12] in a line: Cell Viability - LYMP2-026 (AID 989).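 Further: cells exposed to compound for 24 h at 37 °C; nearly all actives have a fitted effect of over 50% in size.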 Further: potency means the concentration at half of the fitted maximal effect. Particulars: LYMP2-026 lymphoblastoid cell viability, qHTS; series mostly up to 92.2 µM. In outline: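 Luminescent ATP signal (CellTiter-Glo, 30 min room temperature) measures viable lymphoblastoid cells after 24 hr compound treatment at 37 C. Decreased ATP reflects acute toxicity; AC50 values come from Hill-equation modeling.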
Test [13] in a line: Cell Viability - LYMP1-002 - Assay at 24 hr (AID 993). Further: potency means the concentration at half of the fitted maximal effect. Particulars: LYMP1-002 lymphoblastoid cells viability; series mostly up to 92.2 µM. The gist of the method:
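Cells plated 2500/well, 5 hr 37 C; compounds added, 24 hr 37 C; CellTiter-Glo added, 30 min RT; luminescence read. Tetraoctylammonium bromide positive control. Hill-equation AC50.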

The nature of test [14]: Cell Viability - LYMP1-002 - Assay at 40 hr (AID 994). Further: nearly all actives have a fitted effect of over 60% in size. Further: potency means the concentration at half of the fitted maximal effect. Particulars: LYMP1-002 lymphoblastoid cell viability; series mostly up to 92.2 µM. The gist of the method:
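Luminescent ATP signal served as the viability readout, with decreases taken as toxicity. Cells were treated with compounds across a concentration range for 40 hours at 37 C, and AC50 values came from standard Hill modeling.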

The mark [15] stands for this setting: measured here: cell count channel max response.
[16] abbreviates: measured here: lipid channel max response.

Molecules are shown by their SMILES. Several values for one entry are separate records, joined by “and”; a condition that tells them apart may be missing. Equal entries are not always repeated. Records with an inconclusive call do not appear. A structure can be active in one record and inactive in another. Activity calls are given as the source filed them. Unless noted, the call rests on the fitted dose curve; in most records, active means well fitted curve in the direction sought with a large enough effect; inconclusive means small, poorly fitted or top-dose-only effect, or another doubt; inactive means no such curve, though single readings can be large; an effect the other way counts as inactive or inconclusive.

Chain of Alpha-galactosidase (Coffea arabica) (Q42656 whole entry, looked up): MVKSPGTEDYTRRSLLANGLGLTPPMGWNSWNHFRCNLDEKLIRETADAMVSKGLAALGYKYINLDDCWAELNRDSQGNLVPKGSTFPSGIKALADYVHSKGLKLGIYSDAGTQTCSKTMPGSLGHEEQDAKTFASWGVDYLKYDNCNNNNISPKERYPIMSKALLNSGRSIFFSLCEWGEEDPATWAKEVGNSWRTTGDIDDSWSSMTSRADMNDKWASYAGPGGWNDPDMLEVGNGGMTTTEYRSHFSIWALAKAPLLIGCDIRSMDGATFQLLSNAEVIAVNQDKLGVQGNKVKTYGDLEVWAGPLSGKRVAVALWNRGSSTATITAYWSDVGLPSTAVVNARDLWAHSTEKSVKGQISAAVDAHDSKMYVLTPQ

As for `O=C(CCCN1CCC(n2c(=O)[nH]c3ccccc32)CC1)c1ccc(F)cc1`, in test [1] (at 25.7 µM (top of the series)), the activity change, negative = inhibition is 0.264% (inactive). In addition, the values for the max response in [1] (setting [15]) and in test [1] (setting [16]) were -5.85% and -3.11%, respectively.
Consider `Clc1ccc(CO/N=C(\Cn2ccnc2)c2ccc(Cl)cc2Cl)c(Cl)c1`, for which the activity change, negative = inhibition in test [1] (at 57.5 µM (top of the series)) was 5.8% (inactive). For the same compound, the max response in [1] (setting [15]) is -2.06%; in test [1] (setting [16]), 5.32%.
For the compound `Cn1cnc2c1c(=O)[nH]c(=O)n2C`, in test [2], the compound was classed as inactive.
On to `C[N+](C)(C)CCCCCCCCCC[N+](C)(C)C`, for which the Potency in [3] is 5.01 µM (active); in test [4], 3.98 µM (active); in [5], 0.355 µM (active); in test [6], 1.26 µM (active); in test [7], 10 µM (active); in [8], 0.562 µM (active). Besides, the Potency in test [9] was 1.78 µM (active).
As to `O=C(O)CN(CCOCCOCCN(CC(=O)O)CC(=O)O)CC(=O)O`, the compound was classed as inactive in test [2].
As for `Cc1ccc(=O)n(-c2ccccc2)c1`, in test [2], the result was inactive.
Same read-out and setting: the value for `Nc1c2c(nc3ccccc13)CCCC2` was “inactive”; that for `O=C(O)CCc1nc(-c2ccccc2)c(-c2ccccc2)o1` was “inactive”; that for `CCCC(C(=O)OCCN(CC)CC)(c1ccccc1)c1ccccc1` was “inactive”.
On the same count and under the same terms, the value for `C[C@]12CCC(=O)C=C1CC[C@@H]1[C@@H]2C(=O)C[C@@]2(C)[C@H]1CC[C@]2(O)C(=O)CO` was “inactive”; that for `O=C(CCCN1CCC(O)(c2cccc(C(F)(F)F)c2)CC1)c1ccc(F)cc1` was “inactive”.
For `COP(=O)(OC)OC=C(Cl)Cl`, the Potency result in test [10], in test [11], in test [12] and in test [13] was “inactive” each time. In addition, the Potency in test [14] is 12.6 µM (active) and inactive.
Turning to `C(=C\c1ccccc1)/CN1CCN(C(c2ccccc2)c2ccccc2)CC1`, the call in [2] was inactive.
Consider `O=c1[nH]c2ccccc2n1CCCN1CCN(C(c2ccccc2)c2ccccc2)CC1`, for which the call in test [2] was inactive.
Turning to `O=C(CCl)c1ccc(Cl)cc1Cl`, the Potency was 2 µM (active) in test [10]; 2.51 µM (active) in [11]; 6.31 µM (active) in test [12]; 15.8 µM (active) in test [13]; 25.1 µM (active) in test [14].
For the compound `Cc1cc(C(C)(C)C)c(O)c(C)c1CC1=NCCN1`, the result in [2] was inactive.
On to `O=C(CCNNC(=O)c1ccncc1)NCc1ccccc1`, for which, in [2], the outcome was inactive.
Regarding `C[C@]12CCC(=O)C=C1CC[C@@H]1[C@@H]2CC[C@@]2(C)[C@H]1CC[C@]2(O)C(=O)CO`, the call in test [2] was inactive.
With `Oc1c(Br)cc(Br)cc1Br`, the Potency entry in test [10], in test [11], in test [12], in [13] and in [14] was “inactive” each time.
Turning to `COc1ccc2c(c1)c(CC(=O)O)c(C)n2C(=O)c1ccc(Cl)cc1`, in test [2], the compound was classed as inactive.
With `CN(C)CCCN1c2ccccc2Sc2ccccc21`, the call in test [2] was inactive.
With `OCc1cc(C(O)CNCCCCCCOCCCCc2ccccc2)ccc1O` (centres undefined), the call in [2] was inactive.
For the compound `CCCCCCCCCCCC[N+](C)(C)CCOc1ccccc1`, the Potency is 39.8 µM (active) in [10]; 39.8 µM (active) in test [11]; 39.8 µM (active) in [12]; 7.94 µM (active) in [13]; 31.6 µM (active) in test [14].
In the case of `NC(N)=N/N=C/c1c(Cl)cccc1Cl`, the Potency in [3] is 11.2 µM (active); in test [4], 11.2 µM (active); in test [5], 6.31 µM (active); in test [6], 11.2 µM (active); in test [8] it was 3.98 µM (active); in test [9], 6.31 µM (active).
With `C[C@@H]1C[C@@H]([C@H](O)CC2CC(=O)NC(=O)C2)C(=O)[C@@H](C)C1`, the Potency is 794 nM (active) and 1 µM (active) in [10]; 0.794 µM (active) in [11]; 1 µM (active) in [12]; 1.26 µM (active) and inactive in test [14]. In test [13], the Potency result was “inactive”.
On to `Cc1nc2sccn2c(=O)c1CCN1CCC(=C(c2ccc(F)cc2)c2ccc(F)cc2)CC1`, for which the outcome in test [2] was inactive.
Take `C[C@]12CC[C@@H]3c4ccc(O)cc4CC[C@H]3[C@@H]1CCC2=O`: in [2], the result was inactive.
As to `CN(C)C(=S)SSC(=S)N(C)C`, the Potency in test [10] is 0.158 µM (active); in [11], 0.251 µM (active); in test [13], 0.316 µM (active); in [14], 3.98 µM (active).
For `CCNC(=O)N1CCN(CCCC(c2ccc(F)cc2)c2ccc(F)cc2)CC1`, the result in [2] was inactive.
Consider `CNC(=O)Oc1cccc2ccccc12`, for which the Potency entry in test [10], in [11], in [12], in test [13] and in test [14] was “inactive” throughout.
Regarding `Oc1ccc(Cl)cc1Sc1cc(Cl)ccc1O`, the Potency in test [14] is 50.1 µM (active).
Regarding `CC(C)(C)c1ccc(C(O)CCCN2CCC(C(O)(c3ccccc3)c3ccccc3)CC2)cc1` (centres undefined), the outcome in test [2] was inactive.

The values above are taken from PubChem BioAssay (NCATS).
